# Assay outcomes (PubChem)
# In the library only some 3.6% were active in any assay of this set; here they are far more common.
# HSF-1 act – increases HSF-1 driven luciferase reporter signal; NIH3T3-HGL HSF-1 luciferase reporter, MG132, 8 h; 100% = twice DMSO control signal; activation, % at 9 µM; 300,000 tested, 1.7% active;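 active = mean replicate activation of at least 50% with a set share of replicates each reaching 50%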;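 note: 0% = median of the neutral control wells and 100% = twice that signal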
# HSF1 inhib – HSF1 inhibition. NIH3T3-HGL HSE-luciferase, MG132-induced, luminescence 8 h; stronger effect = lower value. activity change, negative = inhibition, % at 7.5 µM (by protocol). 300,000 tested, 0.77% active. AID 2098;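 active = more than half of replicate wells show activity change below -50%, luminescence cut by over half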;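 note: luciferase reports HSF-1 transcriptional activity via heat shock element; 0% = median of DMSO wells and -100% = zero luminescence signal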
# LMP1 NFkB inh – reduces LMP1-driven NF-kappaB luciferase signal; LMP1-induced NF-kappaB luciferase reporter cells, luminescence; 350,000 tested, 0.69% active; inhibition, % at 12.5 µM; AID 504558; in the data active = inhibition above about 41%;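 note: 0% = neutral control wells and 100% = reference inhibitor control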
# TROY NFkB inh – TROY signaling inhibition; inhibition, % at 10 µM; Q293 LMP1-TROYcd NF-kB luciferase reporter, 4 h; 360,000 tested, 0.98% active;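 active = compounds whose plate-normalised and pattern-corrected inhibition of the luciferase reporter signal at the single screening dose is 50% or more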
# LGR2 antag – inhibitors of bursicon-induced Drosophila LGR2 receptor cAMP signaling; HEK293 LGR2, CRE-luciferase, bursicon-stimulated, 4 h; inhibition, % at 9.99 µM; 380,000 tested, 0.35% active;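 active = drop in luminescence signal, shown as inhibition above about 50% in the replicate tests, limit read from the data, passing the limit was not always enough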;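 note: agonist challenge used bursicon conditioned medium at about half maximal strength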
# TWEAK-Fn14 inh – blocks TWEAK-Fn14 interaction in a reporter cell assay; TWEAK-stimulated Fn14 reporter cells, luciferase luminescence, 8 h; inhibition, % at 10 µM; 360,000 tested, 2% active; AID 1159606; in the data active = inhibition above about 50%
# * marks the source's active call; other numbers are inactive results; / = not tested or not shown.
SMILES,HSF-1 act,HSF1 inhib,LMP1 NFkB inh,TROY NFkB inh,LGR2 antag,TWEAK-Fn14 inh
O=[N+]([O-])c1ccccc1-c1cc(-c2cc(Cl)ccc2O)n[nH]1,21,33,-24,1,-17,35
CCCCS/C(N)=N/N=C/c1ccccc1O,87*,26,-35,-49,/,-1
CN1CCN(C(=O)CCCN2C(=O)/C(=C/c3ccccc3)SC2=S)CC1,11,8,-16,-15,19,-13
COc1ccc2c3c([nH]c2c1)[C@@H](CO)N(C(=O)C1CCOCC1)CC31CN(Cc2cccc(F)c2)C1,/,/,/,/,-15,/
O=C(Nc1cccc(Cl)c1)c1cccc(Oc2ccc([N+](=O)[O-])cc2Cl)c1,12,10,5,43,-10,82*
C[C@@H]1CN([C@H](C)CO)C(=O)c2cc(-c3cncnc3)cnc2O[C@@H]1CN(C)C(=O)Cc1ccccn1,/,/,/,/,-5,/
CCC(=O)NNC(=O)Cc1c(C)n(C(=O)c2ccc(Cl)cc2)c2ccc(OC)cc12,4,-4,-5,-11,16,56*
CC(NC(=O)CN1CCN(c2ccc(Cl)cc2)CC1)c1ccccc1 (stereo unspecified),7,5,10,0,-16,6
Cc1sc2nc(SCc3ccc(C(=O)O)cc3)n(Cc3ccco3)c(=O)c2c1C,-5,-4,-1,60*,25,38
CCC1CCCCN1C(=O)COC(=O)c1cc2ccccc2cc1O (stereo unspecified),83*,46,1,-22,/,-24
COCCNC(=O)c1cc(-c2ccc(-c3ccccc3)cc2)nc2ccccc12,64*,35,2,-27,-55,-75
Cc1ccc(S(=O)(=O)N(C)C[C@H]2Oc3ccc(NS(=O)(=O)c4ccc(Cl)cc4)cc3CC(=O)N([C@H](C)CO)C[C@H]2C)cc1,/,/,/,/,-16,/
Cc1ccc2occ(/C=N/NC(=O)c3ccccc3O)c(=O)c2c1,-11,-9,-1,20,2,58*
O=[N+]([O-])c1cnc(Sc2ccncn2)s1,/,-67*,38,-20,5,-25
COC(=O)CCC(=O)COc1ccccc1C#N,4,2,-2,-24,/,-3
COc1cccc(C(=O)Oc2c(Br)cc(Br)cc2/C=N/NC(=O)c2cc(C)[nH]n2)c1,/,/,19,28,21,52*
O=C(c1cc(-c2ccc(Cl)cc2)on1)N1CCOCC1,29,11,4,8,-14,51*
CC(=O)c1ccc(NC(=O)Nc2ccncc2)cc1,-5,6,-7,5,-12,58*
CCOC(=O)c1c(Nc2ccccc2)sc(/C=C2\C=Nc3ccccc32)c1O,1,1,-29,14,/,-6
O=C(Cc1ccccn1)c1ccc(Cl)cc1,11,11,-2,-67,-35,-23
Cc1ccc(S(=O)(=O)N(C)C[C@H]2Oc3ccc(NS(C)(=O)=O)cc3C(=O)N([C@@H](C)CO)C[C@@H]2C)cc1,/,/,/,/,-5,/
O=C(CSc1nnc(Cc2ccccc2)n1Cc1ccccc1)NCc1ccco1,40,22,0,-9,-12,-5
O=C1CC(c2ccccc2)CC(O)=C1C=Nc1ccc(Cl)cc1 (stereo unspecified),141*,104,-21,-18,23,10
O=c1c2ccccc2cnn1-c1ccc2ccccc2c1,62*,29,6,15,36,55*
COc1cc(-c2cc3nc(NCCOc4ccccc4)ccn3n2)cc(OC)c1OC,/,/,/,23,-5,58*
SMILES,HSF-1 act,HSF1 inhib,LMP1 NFkB inh,TROY NFkB inh,LGR2 antag,TWEAK-Fn14 inh
Cc1ccc(-c2cc(C(=O)N(C)Cc3cnn(C)c3C)c3cc(Br)ccc3n2)cc1,-24,-16,-7,-26,71*,26
COCCNc1nc(-c2cc3ccccc3o2)cs1,56*,14,4,-30,16,16
CN1/C(=C\C=Nc2ccc3ccccc3c2)C(C)(C)c2ccccc21,/,/,-6,66*,/,3
O=C(O)c1ccc(S(=O)(=O)/N=C2\C=C(Nc3ccccc3F)C(=O)c3ccccc32)cc1,65*,51,-14,49,101*,96*
C[C@@H]1CCCCO[C@@H](CN(C)CC2CCCCC2)[C@H](C)CN([C@@H](C)CO)C(=O)c2cc(NC(=O)C3CCCCC3)ccc2O1,/,/,/,/,1,/
COc1ccc2c3c(n(C)c2c1)[C@@H](CO)N(C(C)=O)CC31CCN(C(=O)NC(C)C)CC1,/,/,/,/,0,/
COc1ccccc1N1CCN(c2ncc(C(=O)N3CCN(c4cccc(Cl)c4)CC3)c3ccccc23)CC1,/,/,32,-6,39,80*
CC(=O)Nc1ccc(C(=O)OCC(=O)c2ccc(C)c([N+](=O)[O-])c2)cc1,58*,20,3,20,/,2
O=S(=O)(NCc1ccccc1)c1ccc(-c2cnc(C3CC3)o2)cc1,-49,-38,-6,34,1,-2
CCOc1ccc(-c2nnc(-c3ccncc3)o2)cc1,52*,16,-13,-25,/,28
CCN(CC)c1ccc(/C=N/NC(=O)c2c(Cl)cnn2C)c(O)c1,0,-12,52*,-13,-14,-19
CCCNC(=O)N1CC(=O)N2[C@@H](CO)[C@H](c3ccc(-c4cccc(C)c4)cc3)[C@@H]2C1,/,/,/,/,18,/
O=S(=O)(C/C(=C/CO)S(=O)(=O)c1ccccc1)c1ccccc1,-79,-77*,93*,33,/,66*
O=C(c1cccc(Cl)c1)N1CCN(c2ncnc3c2cnn3-c2ccccc2)CC1,-15,-9,4,13,11,11
CC(=O)Nc1ccc(NC(=S)NC(=O)/C=C/c2ccc(Cl)cc2)cc1,-11,-3,1,-11,-10,-5
Cc1nc(SCC(=O)Nc2nc3ccccc3s2)n[nH]1,-10,6,-12,-23,-31,11
CC1Cc2cc(/C(O)=C3/C(=O)C(=O)N(Cc4ccco4)C3c3cccs3)ccc2O1 (stereo unspecified),-45,-42,-8,65*,/,66*
COC(=O)c1ccccc1NC(=O)c1ccc(COc2ccc(C)c(C)c2)o1,21,-2,5,/,/,81*
CNC(=O)C[C@@H]1CC[C@H]2[C@@H](COC[C@@H](O)CN2Cc2ccc(C(F)(F)F)cc2)O1,/,/,/,/,-1,/
CCOC(=O)CN1CCC(c2cc(-c3ccc(Cl)cc3)n[nH]2)CC1,52*,9,15,8,-4,-28
Cc1cc(C)n(C(=O)/C(C#N)=N\Nc2ccccc2[N+](=O)[O-])n1,-6,-4,3,1,-17,14
Cc1cc(F)ccc1-c1cc(C(=O)NCc2cc(C(F)(F)F)cc(C(F)(F)F)c2)[nH]n1,/,/,/,30,-10,-53
COc1ccc(-c2nc(NC(=O)c3[nH]c(C)c(C(C)=O)c3C)sc2C)cc1,11,19,9,-7,22,-9
Nc1nc(CSc2nc3ccccc3s2)nc(Nc2ccccc2)n1,58*,31,/,/,/,/
CCn1c2ccccc2c2cc(NC(=O)C(C)C)ccc21,3,6,-8,-11,-4,2
